In the supplement of paper PMC6555819:

Legend:
Experiment in all cases: PBM binding z-score (relative to random genomic background probes); higher = stronger binding; sequences stand for … in GC…GCGATTGACAGCGTAGAATGAAGG
[1] = tested on: FXR:RXRa (NR concentration 270 nM, RXRa partner concentration 90 nM)
Outline: (§1)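 Custom Agilent 4×180K protein-binding microarrays carried double-stranded probes, each with a 34-nt variable region. These regions held direct-repeat seeds, single-nucleotide variants, half-site ablations and random human genomic background sequences. Ligand-free nuclear receptor dimers were incubated on the arrays for 1 h, antibodies against each partner (one per run) detected binding, and scanned fluorescence was regression-normalized. Binding z-scores take the random background probes as reference.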

[2] = tested on: LXRa:RXRa (NR concentration 270 nM, RXRa partner concentration 90 nM)
Outline: as §1

[3] = tested on: LXRa homodimer (NR concentration 270 nM)
Outline: as §1

[4] = tested on: LXRb:RXRa (NR concentration 270 nM, RXRa partner concentration 90 nM)
Outline: as §1

[5] = tested on: LXRb homodimer (NR concentration 270 nM)
Outline: as §1

[6] = tested on: PPARa:RXRa (NR concentration 270 nM, RXRa partner concentration 90 nM)
Outline: as §1

[7] = tested on: PPARg:RXRa (NR concentration 180 nM, RXRa partner concentration 90 nM)
Outline: as §1

[8] = tested on: PPARg:RXRa 270nM:90nM, anti-RXR (NR concentration 270 nM, RXRa partner concentration 90 nM)
Outline: as §1

[9] = tested on: PPARg:RXRa 30nM:10nM, anti-RXR (NR concentration 30 nM, RXRa partner concentration 10 nM)
Outline: as §1

[10] = tested on: PPARg:RXRa 90nM:30nM, anti-RXR (NR concentration 90 nM, RXRa partner concentration 30 nM)
Outline: as §1

[11] = tested on: PPARg:RXRa DBDmut IVT, anti-RXR (DBD mutation: RXRa K156A/R161A, NR concentration 270 nM, RXRa partner concentration 90 nM)
Outline: as §1

[12] = tested on: PPARg:RXRa IVT, anti-PPARg (NR concentration 270 nM, RXRa partner concentration 90 nM)
Outline: as §1

[13] = tested on: PPARg DBDmut:RXRa IVT, anti-PPARg (DBD mutation: PPARg1 K132A/R137A, NR concentration 270 nM, RXRa partner concentration 90 nM)
Outline: as §1

[14] = tested on: PPARg DBDmut IVT, anti-PPARg (DBD mutation: PPARg1 K132A/R137A, NR concentration 270 nM)
Outline: as §1

[15] = tested on: PPARg homodimer (NR concentration 180 nM)
Outline: as §1

[16] = tested on: PXR:RXRa (NR concentration 270 nM, RXRa partner concentration 90 nM)
Outline: as §1

[17] = tested on: PXR homodimer (NR concentration 270 nM)
Outline: as §1

[18] = tested on: RARa:RXR (NR concentration 270 nM, RXRa partner concentration 90 nM)
Outline: as §1

[19] = tested on: RARa homodimer (NR concentration 270 nM)
Outline: as §1

[20] = tested on: RARb:RXRa (NR concentration 270 nM, RXRa partner concentration 90 nM)
Outline: as §1

Row | Sequence | PBM binding z-score [1] | PBM binding z-score [2] | PBM binding z-score [3] | PBM binding z-score [4] | PBM binding z-score [5] | PBM binding z-score [6] | PBM binding z-score [7] | PBM binding z-score [8] | PBM binding z-score [9] | PBM binding z-score [10] | PBM binding z-score [11] | PBM binding z-score [12] | PBM binding z-score [13] | PBM binding z-score [14] | PBM binding z-score [15] | PBM binding z-score [16] | PBM binding z-score [17] | PBM binding z-score [18] | PBM binding z-score [19] | PBM binding z-score [20]
1 | CTTACAGGGTCAGCTAGGCCAGAGTAGGGACGGC | 4.5 | 2.83 | -0.519 | 2.04 | -0.147 | 4.25 | 2.76 | 3.24 | 0.782 | 2.02 | 2 | 2.59 | -0.146 | -0.1 | 0.148 | 1.88 | -0.368 | 2.75 | 0.0802 | 4.04
2 | CCTACTGGGCCATCAGGTCAGTGATATCAACGTT | 0.148 | 0.0376 | 0.047 | 0.311 | -0.379 | 1.91 | 2.01 | 2.42 | 0.364 | 1.92 | 4.12 | 4.95 | -0.457 | 0.096 | 0.501 | 0.376 | -0.631 | 0.801 | -0.59 | 1.77
3 | CGAACTAGTTCATTGACAGGACAGTGAATAGTAA | 0.24 | 0.585 | 0.0589 | 0.212 | -0.317 | 0.375 | 0.284 | 0.0577 | -0.0865 | -0.122 | 0.941 | 0.504 | 0.647 | 0.333 | 0.0581 | 1.09 | 0.739 | 0.372 | 0.437 | 1.25
4 | CAAACTAGGTCAAGAGGTGAAAGTCCGCTTCCCG | 5.13 | 3.89 | 0.764 | 2.66 | 0.24 | 5.8 | 8.82 | 7.36 | 5.81 | 7.88 | 8.11 | 8.63 | 5.95 | 5.05 | 5.72 | 2.72 | 0.369 | 4.83 | 1.4 | 4.54
5 | CTCGAAAGGTCGGTTGAGGTGAGTTTACGGATAA | 2.83 | 1.88 | 0.32 | 1.63 | -0.184 | 2.69 | -9.87e-05 | 1.12 | 0.0415 | 0.508 | 1.08 | 0.924 | -0.565 | -0.36 | 0.854 | 3.83 | 0.588 | 2.16 | -0.143 | 3.09
6 | CGCCCAAGGTCAGAGAGGTCAGTGAATGCCGAGT | 6.04 | 4.89 | 3.24 | 4.24 | -0.135 | 4.86 | 3.1 | 4.03 | 0.767 | 2.55 | 2.95 | 2.94 | -0.485 | -0.732 | 3.98 | 5.86 | 11.8 | 5.47 | 3.01 | 5.09
7 | ATCTCTAGCTAAAGATAGTTCAGTGAATGCAAAT | -0.338 | -0.141 | 0.164 | 0.199 | 0.452 | 0.345 | 0.318 | -0.271 | -0.0381 | -0.201 | -0.205 | -0.237 | 1 | 0.169 | 0.538 | 0.463 | 0.542 | 0.855 | 0.543 | 0.329
